The values below come from ChEMBL document CHEMBL1201862, “PubChem BioAssay data set” (2004).

Screen size: about 400,000 compounds; about 2,100 (0.53%) were called active. About 14% were inconclusive and are not listed. No rule for the calls is given here. Shown is part of a subset that was picked to be rich in actives.

In this test the target is Ataxin-2 (Homo sapiens) (UniProt Q99700). Nature of the test: qHTS for Inhibitors of ATXN expression. In kind it is functional.
Ataxin-2 (Homo sapiens), sequence (Q99700 whole entry): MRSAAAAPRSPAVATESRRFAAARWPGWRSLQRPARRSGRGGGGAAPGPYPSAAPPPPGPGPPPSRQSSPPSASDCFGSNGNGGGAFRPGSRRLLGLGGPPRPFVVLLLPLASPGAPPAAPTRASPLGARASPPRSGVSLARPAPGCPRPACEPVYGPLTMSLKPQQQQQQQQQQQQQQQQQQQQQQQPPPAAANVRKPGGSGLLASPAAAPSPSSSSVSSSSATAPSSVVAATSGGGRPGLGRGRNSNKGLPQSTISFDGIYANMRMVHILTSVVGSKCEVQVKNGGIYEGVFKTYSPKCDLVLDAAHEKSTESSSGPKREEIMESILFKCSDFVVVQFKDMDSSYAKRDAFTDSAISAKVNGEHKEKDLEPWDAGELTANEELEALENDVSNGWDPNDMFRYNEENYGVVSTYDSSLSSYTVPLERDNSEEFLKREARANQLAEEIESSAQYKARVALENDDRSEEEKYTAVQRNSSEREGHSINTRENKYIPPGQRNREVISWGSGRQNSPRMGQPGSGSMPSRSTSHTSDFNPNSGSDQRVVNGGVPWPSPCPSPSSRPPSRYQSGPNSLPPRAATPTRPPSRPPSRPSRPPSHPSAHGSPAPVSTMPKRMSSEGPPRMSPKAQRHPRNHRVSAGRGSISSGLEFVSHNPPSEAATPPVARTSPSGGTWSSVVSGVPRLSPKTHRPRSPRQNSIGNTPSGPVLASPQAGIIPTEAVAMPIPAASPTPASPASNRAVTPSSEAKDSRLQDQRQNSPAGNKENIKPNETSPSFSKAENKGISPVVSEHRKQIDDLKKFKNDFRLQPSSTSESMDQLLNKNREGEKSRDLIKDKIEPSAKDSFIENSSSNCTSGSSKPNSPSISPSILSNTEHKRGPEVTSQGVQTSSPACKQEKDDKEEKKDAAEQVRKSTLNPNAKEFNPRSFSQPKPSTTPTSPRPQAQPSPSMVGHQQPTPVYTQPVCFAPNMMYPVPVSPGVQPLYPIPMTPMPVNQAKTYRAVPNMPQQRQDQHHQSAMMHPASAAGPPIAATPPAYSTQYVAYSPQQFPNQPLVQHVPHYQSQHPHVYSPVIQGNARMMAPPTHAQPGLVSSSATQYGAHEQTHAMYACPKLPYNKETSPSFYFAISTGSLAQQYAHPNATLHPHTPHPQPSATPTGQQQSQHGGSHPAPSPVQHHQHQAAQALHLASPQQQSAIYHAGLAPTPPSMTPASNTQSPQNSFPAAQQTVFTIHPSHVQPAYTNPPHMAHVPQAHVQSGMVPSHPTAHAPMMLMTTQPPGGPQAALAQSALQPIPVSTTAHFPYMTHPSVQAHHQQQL
As for `COc1ccccc1-c1ccc(SCc2cccc(F)c2)nn1`, the Potency result is “inactive”.

For the compound `COC(=O)c1ccc(COc2cccn3c(N(C)C(=O)CCC4CCCC4)c(C)nc23)cc1`, the Potency is 35.5 µM (active).

`C=CCOc1ccc(/C=N\NC(N)=S)cc1`: the Potency was 22.4 µM (active).

For the compound `CCOC(=O)N1CCN(c2nc(-c3ccccc3)c3ccccc3n2)CC1`, the Potency result is “inactive”.

In the case of `CCN(CC)C(=O)C1=C(C)N(Cc2ccc(C(C)(C)C)cc2)C(=O)C(CC(=O)NCCCCc2ccccc2)C1` (configuration not stated), the Potency is 35.5 µM (active).

For `Cn1ccnc1C(=O)C1CCCN(Cc2c[nH]nc2-c2ccc(-c3ccccc3)cc2)C1` (configuration not stated), the Potency entry is “inactive”.

Consider `CN(C)C(CNc1ccc(S(C)(=O)=O)cc1[N+](=O)[O-])c1ccccc1` (configuration not stated), for which the Potency result was “inactive”.

Turning to `O=C(Nc1ccccc1C(=O)Nc1ccccc1C(=O)O)c1ccccc1`, the Potency entry was “inactive”.

On to `C[C@@H]1CN([C@@H](C)CO)S(=O)(=O)c2ccc(Br)cc2O[C@H]1CN(C)C(=O)Nc1ccc(C(F)(F)F)cc1`, for which the Potency was 35.5 µM (active).

For the compound `COc1ccccc1CNc1nc(NCc2ccc(C(C)C)cc2)c2sccc2n1`, the Potency is 31.6 µM (active).

For `NC(=O)C1=CC2C3C=CC2(O)C(=O)OC3O1` (configuration not stated), the Potency was 16.8 µM (active).

As for `COc1ccc(COc2ncnc3ccc(Br)cc23)cc1F`, the Potency result is “inactive”.

Consider `CN(C)c1cccc(C(=O)OCc2cc(=O)oc3cc(O)ccc23)c1`, for which the Potency result was “inactive”.

Regarding `CC1=[N+](C)c2c(ccc3cccnc23)C1(C)C`, the Potency entry was “inactive”.

For the compound `O=C(Cc1csc(Nc2nc(S)nc3ccccc23)n1)NCCCN1CCN(c2ccccc2F)CC1`, the Potency entry is “inactive”.

For the compound `CC(=O)N1CCc2c(sc3c2c(=O)n(-c2ccccc2Cl)c(=O)n3Cc2cccc(C)c2)C1`, the Potency was 35.5 µM (active).

Regarding `Cc1ccccc1NC(=O)COc1ccc(Br)cc1C`, the Potency result is “inactive”.

Regarding `CN(C)CC(O)CN(c1ccccc1)c1ccccc1` (configuration not stated), the Potency entry was “inactive”.

As to `Cc1cc(NC(=O)C(C)SCC(=O)O)no1` (configuration not stated), the Potency result is “inactive”.

Turning to `Cc1cc(NC(=O)Nc2ccc(Cl)cc2)n(-c2ccccc2)n1`, the Potency result was “inactive”.

In the case of `COc1ccc(CCC(=O)OCC(=O)Nc2ccc(OC)c(OC)c2)cc1OC`, the Potency entry was “inactive”.

On to `CC(C)(C)OC(=O)N1CCC(NC(=O)c2[nH]cnc2C(=O)Nc2cccc(Cl)c2)CC1`, for which the Potency is 35.5 µM (active).

As for `Cc1ccc2nc(-c3ccco3)c(CC3CCCCC3)n2c1`, the Potency was 22.4 µM (active).

As for `O=c1c2ccccc2n(CC(O)CN2CCCCC2)c2ccccc12` (configuration not stated), the Potency entry is “inactive”.

Turning to `CCOc1ccc2nc(O)c(CN(Cc3cccs3)Cc3nnnn3C(C)(C)CC)cc2c1`, the Potency was 35.5 µM (active).

On to `Cc1cc(/C=C(\C#N)C(=O)NC2CCCCCC2)c(C)n1C`, for which the Potency entry is “inactive”.

Consider `CC/N=c1\scc(-c2ccc(F)cc2)n1/N=C/c1ccccn1`, for which the Potency entry is “inactive”.

Regarding `COC(=O)COc1cccc2c(=O)n(CC(=O)N3CCCCC3)ccc12`, the Potency entry is “inactive”.

With `O=CNc1ccc2c3c(cccc13)-c1ccccc1-2`, the Potency result was “inactive”.

In the case of `O=C(Nc1nnc(-c2cccs2)o1)c1cccc(Oc2ccccc2)c1`, the Potency was 28.2 µM (active).

As for `Cc1c(CCOC(=O)C2C3CC4CC(C3)CC2C4)sc[n+]1CC(=O)c1ccc(Br)cc1` (configuration not stated), the Potency is 20 µM (active).

`CCCCCCc1cc2cc(C(=O)NC)c(=N)oc2cc1O`: the Potency result is “inactive”.

In the case of `COc1ccc2cc3cc(C(=O)Nc4ccc5c(c4)OCCO5)oc3nc2c1`, the Potency was 28.2 µM (active).

For the compound `Cc1ccc(/C=N/NC(=O)c2cc3c(s2)CCCC3)o1`, the Potency entry was “inactive”.

On to `CCN1C(=O)/C(=C\C=C2/C=CC=CN2CC)SC1=S`, for which the Potency was 20 µM (active).

Consider `O=C(O)c1ccc(/C=C/c2nc(O)c3c4c(sc3n2)CCC4)cc1`, for which the Potency entry was “inactive”.

Regarding `Cc1c(Cl)cccc1N/C(SCC(=O)N1CCCCCC1)=C(/C#N)c1nc2ccccc2s1`, the Potency is 25.1 µM (active).

Regarding `N=c1c(C(=O)NCc2ccc(F)cc2)cc2c(=O)n3ccccc3nc2n1CC1CCCO1` (configuration not stated), the Potency entry is “inactive”.

As for `O=C1c2ccccc2-c2onc3ccc(Oc4ccccc4)c1c23`, the Potency was 20 µM (active).

As for `CCOC(=O)c1c(N=C(S)Nc2ccccc2)sc2c1CCN(CC)C2`, the Potency entry is “inactive”.

With `COc1ccc(Oc2ccc(/C=C/C(=O)c3cccc(OC)c3)cc2[N+](=O)[O-])cc1`, the Potency was 39.8 µM (active).

In the case of `O=C1/C(=C/NCc2ccccn2)c2ccccc2C(=O)N1c1ccccc1`, the Potency result was “inactive”.

`CCOC(=O)Cc1cnc(NC(=O)CSc2nc(C)c(CC)c(O)n2)s1`: the Potency entry is “inactive”.

`COc1ccc(NC(=O)CSc2c3c(nc4cc(Cl)ccc24)CCCC3)cc1OC`: the Potency was 31.6 µM (active).

As for `C=C1C(=O)OC2C=C(CO)C3OC3C3OC3(C)CC(OC(=O)/C(=C/C)COC(C)=O)C12` (configuration not stated), the Potency is 16.8 µM (active).

For the compound `O=C(CCl)NN1C(=O)NC(c2ccccc2)(c2ccccc2)C1=O`, the Potency was 26.7 µM (active).

Take `COCc1cc(C)nc2sc(C(=O)Nc3ccccc3OC)c(N)c12`: the Potency result is “inactive”.

For the compound `C=CCNc1nc2ccccc2nc1NS(=O)(=O)c1ccc(F)cc1`, the Potency entry is “inactive”.

Take `CC(C)c1ccc2nc3sc(C(=O)N4CCc5ccccc5C4)c(N)c3cc2c1`: the Potency result is “inactive”.

As for `COc1ccc(CCNC(=O)COC(=O)C2CC2C)cc1OC` (configuration not stated), the Potency result was “inactive”.

Take `COC(=O)c1cc(NC(=O)CN2CCN(C(C)=O)CC2)cc(C(=O)OC)c1`: the Potency result is “inactive”.

Take `C=CCNC(=O)c1c(N)n(-c2cccc(S(N)(=O)=O)c2)c2nc3ccccc3nc12`: the Potency result was “inactive”.

Take `Cc1ccc(CNC(=O)CS(=O)(=O)Cc2nc(-c3ccccc3F)oc2C)cc1`: the Potency result was “inactive”.

Turning to `CCOC(=O)C1=C(NC(=O)c2cc(S(=O)(=O)N3CCOCC3)ccc2C)Nc2ccccc2N=C1CC`, the Potency entry is “inactive”.

`CNc1nc(-c2ccccc2)cc(-c2ccccc2)n1`: the Potency entry was “inactive”.

With `COc1ccc(C2CC(c3ccccc3)=NN2c2ccc(C(N)=O)cc2)cc1` (configuration not stated), the Potency result is “inactive”.

For `OC(c1cccc(Cl)c1)c1nc(-c2ccc(C(F)(F)F)cc2)c[nH]1` (configuration not stated), the Potency was 39.8 µM (active).

Consider `O=C(NCCCN1CCCC1=O)C1CCN(S(=O)(=O)c2ccccc2)CC1`, for which the Potency entry is “inactive”.

Regarding `C=CCN1C(=O)/C(=C/N(C)C)S/C1=N\S(=O)(=O)c1cccs1`, the Potency entry was “inactive”.

Turning to `C=CCn1c(=N)c(C#N)cc2c(=O)n3ccccc3nc21`, the Potency entry is “inactive”.

On to `CC1CCc2cc(F)ccc2N1C(=O)CCl` (configuration not stated), for which the Potency is 29.9 µM (active).

As for `COc1ccccc1[C@@H]1C(c2cccc(Cl)c2)=NN(c2ccccc2)[C@H]1C(=O)N1CCOC1=O`, the Potency entry is “inactive”.

For the compound `O=c1oc2c(CN3CCOCC3)c(O)ccc2cc1-c1ccccc1`, the Potency result is “inactive”.

As to `O=C(CN(C(=O)CNC(=O)c1cccs1)c1ccccc1)NC1CCCCC1`, the Potency entry is “inactive”.

Turning to `COc1ccc(/C=C/C(=O)NCC(=O)N/N=C/c2cccnc2)cc1`, the Potency result is “inactive”.

As to `CC(C)C(OC(=O)c1ccccc1)c1nccc2ccccc12` (configuration not stated), the Potency entry is “inactive”.

`CCN1/C(=C\c2ccc3ccccc3[n+]2CC)Sc2cc(C)ccc21`: the Potency was 44.7 µM (active).

With `O=C(O)CCCCCNS(=O)(=O)c1ccc2c3c(cccc13)C(=O)N2`, the Potency result is “inactive”.

Turning to `COc1cccc(-c2ccc3c(N)c(C(=O)NC4CC4)sc3n2)c1`, the Potency entry was “inactive”.

`Nc1ccc2c(c1)C/C(=C/c1ccco1)C2=O`: the Potency entry is “inactive”.

With `Cc1ccc(-c2ccc(/C=N\NC(=O)c3cc4c(ccc5ccccc54)o3)o2)cc1[N+](=O)[O-]`, the Potency is 37.7 µM (active).

Regarding `Cn1c(=O)c2nc(NCc3ccccc3)cnc2n(C)c1=O`, the Potency entry is “inactive”.

In the case of `Cc1cccc(C)c1NC(=O)NC1(C(=O)N2CCCCC2)CCCCC1`, the Potency result is “inactive”.

For the compound `CCN(C(=O)c1ccco1)c1nc(-c2ccc(OC)cc2)cs1`, the Potency result was “inactive”.

On to `CCc1c(C)c2cc(Cl)c(O)c(CN(C)C)c2oc1=O`, for which the Potency result is “inactive”.

In the case of `O=C1c2cccc3c(N4CCCCC4)ccc(c23)C(=O)N1c1ccccc1O`, the Potency entry is “inactive”.

In the case of `Cc1ccc(NCC(=O)Nc2ccc(Br)cc2)cc1C`, the Potency result is “inactive”.

As for `CCNc1nc2nc3ccc(C)cn3c(=O)c2cc1C(=O)NCC1CCCO1` (configuration not stated), the Potency entry was “inactive”.

As for `N#C/C(=C/c1cccn1-c1cccc(C(=O)O)c1)c1ccc(F)cc1`, the Potency result is “inactive”.

For the compound `CCOc1ccccc1N(CC)C(=O)Cn1ncc2c(=O)oc3ccccc3c21`, the Potency result is “inactive”.

Consider `Cc1cccc(N2CCN(S(=O)(=O)c3cccs3)CC2)c1C`, for which the Potency result was “inactive”.

Consider `COc1ccccc1-c1noc(CSc2nnc(Cc3ccccc3)n2-c2ccc(C)c(C)c2)n1`, for which the Potency was 35.5 µM (active).

Turning to `CCn1cc(C(=O)OCC(=O)Nc2ccc(C)c(Cl)c2)c(=O)c2ccc(C)nc21`, the Potency result is “inactive”.

As for `CC1CCCCC1NC(=O)CN1C(=O)c2cccc(N)c2C1=O` (configuration not stated), the Potency entry is “inactive”.

With `CN(C)C(=O)COc1ccc2c(-c3ccccc3)cc(=O)oc2c1`, the Potency entry is “inactive”.

In the case of `CCOc1ccc(CC(=O)Nc2c(C(=O)c3ccccc3)oc3ccc(Cl)cc23)cc1OCC`, the Potency entry is “inactive”.

Regarding `Cc1ccc(NC(=O)CN(C)C(=O)Cn2ncc(Cl)c(Cl)c2=O)cc1`, the Potency is 28.2 µM (active).

On to `c1ccc(-c2cc(NCCN3CCCCC3)c3ccccc3n2)cc1`, for which the Potency is 20 µM (active).

Consider `Cc1ccc(C(=O)CSc2nnc(C3CC3)n2C2CC2)s1`, for which the Potency result is “inactive”.

Consider `CC(C)(C)N(NS(=O)(=O)c1ccc(F)cc1)c1ccccc1`, for which the Potency result is “inactive”.

As to `CCc1nc2ccc(C(=O)Nc3cccc(OC)c3)cn2c1N(CCC(C)C)CCN(C)C`, the Potency is 14.1 µM (active).

As for `Cc1ccccc1CS(=O)(=O)Cc1ccc(C(=O)NCCCN2CC(C)CC(C)C2)o1` (configuration not stated), the Potency is 8.91 µM (active).

Take `Nc1ccc2c3[nH]c4cc(N)ccc4cc-3nc2c1`: the Potency entry was “inactive”.

`CCOc1ccccc1NC(=O)CCS(=O)(=O)c1ccc(OC)cc1`: the Potency entry was “inactive”.

Regarding `COc1ccc(-c2nc3ncccn3c2Nc2ccccc2)cc1`, the Potency result was “inactive”.

`COCCNS(=O)(=O)c1ccc2c3c(cccc13)C(=O)N2C`: the Potency result is “inactive”.

Turning to `COc1cc2c(cc1OC)C(c1ccccc1Cl)N(C)CC2` (configuration not stated), the Potency result was “inactive”.
